Compounds with a hit are over-represented: about 3.8% of the library has one in this group of screens.
ATXN2 expr inh – ATXN2 expression inhibition. HEK-293 ATXN2-luciferase reporter, luminescence, 24 h. Potency, µM (doses to about 57 µM), for the others: top-dose activity change, negative = inhibition, most hits filed as inhibitors. 360,000 compounds, 0.72% hits; further: on the % scale 0 is the no-effect control and ±100 the full control effect; nearly all actives have a fitted effect of over 55% in size
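qHTS (up to 57 uM final) was run with 24 h compound exposure of reporter cells at 37 °C. Each well was multiplexed: SteadyGlo luminescence measured ATXN2-luciferase expression after a fluorogenic Gly-Phe-AFC viability readout (25 uM final).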
TGFb inhibitor – TGF-b pathway inhibition | HepG2 CAGA-GFP TGF-b/SMAD3 reporter, GFP fluorescence, 18 h; TGF-beta stimulated, 500 pg/mL final | 410,000 compounds, 1.2% hits | Potency, µM (top dose mostly 46.1 µM), for the others: at the top dose activity, negative = inhibition, most hits filed as inhibitors | AID 588855; further: on the % scale 0 is the no-effect control and ±100 the full control effect; nearly all actives have a fitted effect of over 65% in size
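Inhibition was scored as loss of TGF-beta-induced (500 pg/mL final, 18 hours, 37 degrees C) GFP in HEPG2 cells carrying a CAGA-GFP reporter, in DMEM with 1% FBS. Well GFP was summed per cell; Activity was normalised to unstimulated and stimulated DMSO wells, then concentration-response fitting.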
HT1080NT lethal – kills 2HG-producing HT-1080-NT fibrosarcoma cells. HT-1080-NT fibrosarcoma viability, CellTiter-Glo ATP luminescence, 48 h. 360,000 compounds, 1.6% hits. AID 686970. Potency, µM (doses to about 46.1 µM), without a hit: at the highest dose activity, negative = less viability, usual class: cytotoxic;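 further: NT is the 2HG producing partner of a matched IDH1 knockdown line; 0% = DMSO-treated cells and -100% = media-only wells without cells; nearly all actives have a fitted effect of over 55% in size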
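Read-out is CellTiter-Glo luminescence after 10 minutes at room temperature, following 48 hours' compound treatment of HT-1080-NT cells (750 cells/well, RPMI, 5% FBS, 37 degrees C).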
HepG2 tox – counter-screen for TGF-b inhibitors: cytotoxicity in HepG2 cells. HepG2 CAGA-GFP viability, ATP luminescence, 18 h. Potency, µM (titrated, usually from 46.1 µM), for the others: at the highest dose activity change, negative = cytotoxicity, hits mostly cytotoxic. 410,000 compounds, 0.76% hits. AID 588856
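CellTiter-Glo luminescence gave cytotoxicity after 18 hours at 37 degrees C. The cells were HepG2 CAGA-GFP in 1% FBS DMEM, stimulated with 500 pg/mL TGF-beta after compound addition. %Activity was normalised to no-cell wells (complete cell-killing) and DMSO (no toxicity), and curves were fitted and classified.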
HT1080 IDH1KD tx – toxicity to HT-1080 IDH1 knockdown cells (counter line). HT-1080 IDH1 knockdown viability, ATP luminescence, 48 h. Potency, µM (series often up to 46.1 µM), without a hit: at the highest dose activity, negative = toxicity, most hits filed as cytotoxic. 360,000 compounds, 2% hits. AID 686971;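 further: 0% = DMSO wells and -100% = cell-free medium wells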
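Cytotoxicity counter-line: IDH1KD HT-1080, 48 h, CellTiter-Glo. Curves classed by r2, magnitude and activity.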
ATXN viability – viability counter-screen for ATXN expression inhibitors | S2 cells (HEK-293 line with an ATXN2-luciferase reporter) viability, CellTiter-Fluor protease fluorescence, 24 h | Potency, µM (top dose mostly 56.7 µM), most hits filed as cytotoxic | 400,000 compounds, 0.49% hits | AID 651635; further: nearly all actives have a fitted effect of over 40% in size
The depositor's hits bear a star; i = inactive; ? = inconclusive; nt = not tested or not shown; ! = a repeat was not active. The call rests on the fitted dose curve; in most records, active means well fitted curve in the direction sought with a large enough effect; inconclusive means small, poorly fitted or top-dose-only effect, or another doubt; inactive means no such curve, though single readings can be large; an effect the other way counts as inactive or inconclusive. Potency means the concentration at half of the fitted maximal effect.

SMILES	ATXN2 expr inh	TGFb inhibitor	HT1080NT lethal	HepG2 tox	HT1080 IDH1KD tx	ATXN viability
Cc1ccsc1C(=O)N(Cc1cc2cc3c(cc2nc1N1CCOCC1)CCC3)CC1CCCO1 (stereo unspecified)	nt	nt	nt	nt	nt	i
C[C@@H]1CN(Cc2ccc3c(c2)CN(Cc2cccc4cccnc24)CCO3)C[C@H](C)O1	nt	nt	nt	nt	nt	i
C=Cc1ncc(OC)c2c1[nH]c1ccccc12	?	20µM*	16µM*	13µM*	?	nt
COc1cccc(CNC(=O)c2c3c(nc4ccccc24)C(=O)N(C2CCCCC2)C3)c1	nt	2%	nt	-4%	nt	nt
CN(C)c1ccc(CNC(=O)c2ccc3nc(CCc4ccccc4)oc3c2)cc1	nt	11%	nt	-1%	nt	nt
C=CCOc1cccc(C(=O)/C=C2/C(=O)Nc3ccccc32)c1	?	11µM*	18µM*	10µM*	?	?
COc1ccccc1CNC(=O)c1cccc(S(=O)(=O)N2CCN(c3ccc(F)cc3)CC2)c1	nt	?	-7%	-21%	-12%	i
CCOC(=O)C1=CCN(S(=O)(=O)c2ccccc2C)C1c1cccc(Cl)c1 (stereo unspecified)	nt	nt	-18%	nt	?	nt
CC(C)(C)c1ccc(-c2cn(-c3ccc(Br)cc3)c3[n+]2CCCS3)cc1	-22%	10µM*	23µM*	-21%	8.2µM*	i
C/C(=N\NC(=O)C(c1ccccc1)c1ccccc1)c1ccccn1	3.5µM*	?	9.2µM*	-13%	5.8µM*	6.3µM*
COc1ccccc1N1CCN(CC(O)COc2cccc3ccccc23)CC1 (stereo unspecified)	?	36%	?	-44%	15µM*!	?
CCOc1ccc(Nc2ccnc3cc(Cl)ccc23)cc1	-29%	-16%	?	-25%	?	i
COc1ccc(NC(=O)N(C)[C@H]2C[C@H]3c4[nH]c5ccc(-c6ccc(OC)cc6)cc5c4CCN3C[C@H]2[C@H](C)O)cc1	22µM*	?	23µM*	-103%	16µM*	nt
COc1ccc(Cl)cc1C(=O)Nc1ccccc1N1CCN(C(=O)C(C)C)CC1	22µM*	1%	-19%	-10%	-20%	?
CCN(CC)CCOC(=O)c1ccc(NC(=O)c2cc3cccc(OC)c3oc2=O)cc1	66%	-1%	nt	-59%	nt	i
COc1ccc(NC(=O)CCSc2nc(-c3ccco3)cc(C(F)(F)F)n2)cc1OC	9%	-4%	nt	-11%	nt	i
COc1ccc(/C=C/CN2CCC(C(=O)NC(c3ccc(F)cc3)c3ccc4ccccc4n3)CC2)cc1 (stereo unspecified)	?	?	16µM*	-87%	10µM*	35µM*
CC(C)CC(N)c1csc(Nc2ccc(C(=O)c3ccccc3)cc2)n1 (stereo unspecified)	?	18µM*	?	16µM*	-21%	?
CCCCCC(=O)N1C[C@@H](O)[C@H](n2cc(-c3ccc(F)cc3)nn2)C[C@@H]1c1ccc(C)cc1	0%	18µM*	-5%	-31%	-11%	?
NC(=O)c1cccc(-c2coc3c(C(=O)NCCc4ccccc4)cccc23)c1	-12%	10%	-5%	-31%	-22%	?
O=C(CCS(=O)(=O)c1nc(-c2cccs2)cc(C(F)(F)F)n1)Nc1ccc(OC(F)(F)F)cc1	-18%	-17%	nt	-39%	nt	16µM*
O=C(Nc1cc2c(cc1C(=O)c1ccccc1Cl)OCCO2)c1ccccc1	nt	-11%	nt	-38%	nt	nt
COc1ccc(/C=C/C(=O)Nc2ccc3nc(N4CCCCC4)cc(C)c3c2)cc1OC	?	13µM*	nt	-93%	nt	?
COc1ccccc1N1CCN(Cc2cc(COC(C)C)c3cccnc3c2O)CC1	nt	2.2µM*	nt	2.8µM*	nt	nt
C#Cc1cccc(Nc2ncnc3cc(OC)c(OCCCCCCC(=O)NO)cc23)c1	-39%	nt	nt	nt	nt	nt
SMILES	ATXN2 expr inh	TGFb inhibitor	HT1080NT lethal	HepG2 tox	HT1080 IDH1KD tx	ATXN viability
Cc1cc(C)cc(Nc2nnc(-n3nc(C)cc3C)c3ccccc23)c1	3%	1%	nt	-19%	nt	i
CC(C)c1cc(C(=O)NCCc2cccs2)c(N)s1	nt	nt	-8%	nt	0%	nt
Cc1cc(-n2c(SCc3ccccc3F)nc3n[nH]c(C)c3c2=N)ccc1Cl	-18%	-21%	?	-28%	21µM*	i
O=C(O)c1ccc(/C=N/NC(=O)c2ccc3c(c2)OCCO3)cc1	nt	1%	-2%	-13%	6%	i
COc1ccc(C(=O)NCC2Cc3cccc(-c4ccc(S(C)(=O)=O)cc4)c3O2)c(OC)n1 (stereo unspecified)	nt	nt	nt	nt	nt	i
O=[N+]([O-])c1cccc(NNS(=O)(=O)c2ccccc2F)c1	-26%	4%	?	-2%	5.8µM*	i
COc1cc(CNc2ccc(C)c(C)c2)cc(OC)c1OC	-17%	?	5µM*	-18%	4µM*	i
CC(C=CC1=C(C)CCCC1(C)C)=CC=CC(C)=CC(=O)Nc1ccc(O)cc1	50µM*	nt	nt	nt	nt	nt
CS(=O)(=O)c1ccc(C(=O)OCC(=O)NC23CC4CC(CC(C4)C2)C3)cc1[N+](=O)[O-]	?	?	?	-99%	-22%	?
COCc1ccc(CN2CCOc3c(cc(-c4ccc(SC)cc4)cc3OC)C2)o1	nt	nt	nt	nt	nt	i
CN1CCN(c2ncnc3c2ncn3[C@H]2CN(Cc3ccc(-c4ccccc4)cc3)C[C@@H](CO)O2)CC1	?	?	18µM*	11µM*	9.2µM*	?
COC(=O)c1ccc(C2Nc3c(C)cccc3-c3cc(C)nn32)cc1 (stereo unspecified)	-22%	?	nt	-6%	nt	i
O=C(c1cccc(S(=O)(=O)N2CCc3ccccc32)c1)N1CCN(c2ccccc2)CC1	-28%	-28%	13µM*	-3%	?	i

Assay outcomes (PubChem BioAssay)
